# Data: the supplement of paper PMC11417369
# ± gives the standard deviation of the averaged measurements. Whole data set: some 25,000 sequences, median “ln(normalized median fluorescence intensity)” near 8.6, cut for the highest 2% near 10. The sample holds the highest values, similar sequences and a random draw of the others, so the mix is not that of the screen.
# Tested on: PfAP2-EXP AP2 domain (GST-tagged)
# Test: gcPBM binding intensity (ln(normalized median fluorescence intensity)); higher = stronger DNA binding
# In short: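 Using an Agilent 4 × 180k array, primer-extended double-stranded 36-bp intergenic genomic probes and negative controls were exposed for 1 h to GST-fused P. falciparum DNA-binding domains expressed in E. coli. Binding was carried out in 1× PBS with 1% milk, 0.2 mg/ml BSA, 0.5% salmon testes DNA and 0.03% Triton X-100, and protein was detected with Alexa488 anti-GST antibody and a 488 nm scan. Binding intensity is the highest Masliner-normalised natural-log median intensity across replicate spots of either probe orientation.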
row,Sequence,gcPBM binding intensity (ln)
1,AAAACAAAATAGGGAACACACACATGTCAATATATA [CACACA_site8834],8.88 ± 0.41
2,ATATATTTTAATTGTTGTACATATTAAATAAATAGG [XGTACX_site2311],8.47 ± 0.49
3,TATATGACAAGATAAAGTACAAATTTGTATATATAT [XGTACX_site3027],8.97 ± 0.25
4,ATTATTCGTTTTAAATGTACTCATATAAACGATAAA [XGTACX_site7866],8.52 ± 0.3
5,TATTTTAAAAAAAAAAGTACACATAATATATATAAC [XGTACX_site5416],8.64 ± 0.26
6,ATTGTGGATATTCTTACACACAAATTTATATATAAA [CACACA_site2601],8.37 ± 0.49
7,ATTCGTCACATTTTTTGATATATATATATATATATA [CACACA_negctrl_site1785],10.4 ± 0.4
8,TAAGTTTTGTTTTTTTGTACTCATTCATACTATCAT [XGTACX_site3638],8.87 ± 0.49
9,CGCAAAACAATGATACGTACATATATATATATATAT [XGTACX_site5883],10.3 ± 0.33
10,ATAAAAATGGTGTTAACACACACATATATATATATA [CACACA_site8089],10.1 ± 0.38
11,TCGAACATTAACATAACACACATATAGATTTATATA [CACACA_site7380],8.29 ± 0.42
12,CGCATGCAATGTTAATGTACATATATATATATATGT [XGTACX_site3316],9.395 ± 0.049
13,ATTTATTATTATATCACACATAATATATTAAATGAT [CACACA_site5821],8.28 ± 0.39
14,AATATATATATATGTGCACACATATATAATATGTAT [CACACA_site716],8.53 ± 0.28
15,AAAATAATTGTTTACACACCCATTTGTAATTTTACC [CACACA_site3614],8.54 ± 0.37
16,TATATACTCAAACACACACACACATACACAGACATA [CACACA_site5025],8.77 ± 0.57
17,ACATATAATATATATATATATATATATATATATAAT [GTGCAC_negctrl_site648],8.66 ± 0.18
18,GGAAAAACCATTCGCACACACACATAATATATAATA [CACACA_site1424],8.66 ± 0.47
19,TAAATAAATAAAAAAACACACATATAAATATAAATA [CACACA_site7815],8.56 ± 0.4
20,ACAAAAGGGGAATACACACACATATATAAATAAATA [CACACA_site7111],8.73 ± 0.45
21,AAAAAAATTAAACACACACACACATATATATATATA [CACACA_site4718],10.1 ± 0.25
22,AAAAAATGATAATATACACACTTATGGGAGAGCGCA [CACACA_site5398],8.275 ± 0.078
23,AATATATGTTAAAATGGTACACAATTATTATATATT [XGTACX_site6407],8.46 ± 0.4

row,Sequence,gcPBM binding intensity (ln)
1,TTTTTTTTTTTTTTATGTACATATATATATTTTATT [XGTACX_site6915],8.61 ± 0.6
2,AAAAAAAACGGACACACACACATAAATATATATAAA [CACACA_site4260],9.02 ± 0.4
3,ATATATATATATATATGTACATATATATACATATAT [XGTACX_site6987],10.1 ± 0.43
4,TATCGACATTTCATTTGTACATATATACATATATTT [XGTACX_site3346],8.64 ± 0.42
5,GTAAGAAACGGACACACACACATATATATATATATA [CACACA_site4593],10.2 ± 0.23
6,TTTTGTTTGTTCGTGACTACATTATGTTGTAAATAC [CACACA_negctrl_site604],8.78 ± 0.38
7,TAATATTATTTTTCAGTGCAATATAACCTTAGAATT [GTGCAC_site9417],8.38 ± 0.32
8,AATACATATAATACAACACACAAGTAATATAAACCT [CACACA_site3597],8.87 ± 0.53
9,ATAAATATATATATAGTGCATATAAGCCACCTTCAA [GTGCAC_site9628],8.86 ± 0.014
10,CTTAAATCTACTATTTGTACATATTTTATTATTAAA [XGTACX_site6151],8.58 ± 0.37
11,TGTATATATAATAAAACACACATTTTTAATGTGCTC [CACACA_site1437],8.01 ± 0.3
12,AAAATAAATATAAAATGTACTTATATATATATATAT [XGTACX_site7803],9.97 ± 0.47
13,TTCAAATTGTTTATATGTACTTATAAAAATTGTCTG [XGTACX_site977],8.35 ± 0.42
14,CCATATACAACCATACGTACATATATATATATATAT [XGTACX_site8193],10.2 ± 0.2
15,TTGCCTTAAAAAGGAACACACATGCTTTTTTTAGTT [CACACA_site938],8.37 ± 0.45
16,ATTTAAAAAAAAACGGAATTTTTTTTTTTTTTAAAG [XGTACX_negctrl_site91],8.06 ± 0.51
17,TATATAGTTTATATTTGTACATATAGACATTTATAA [XGTACX_site6414],8.23 ± 0.3
18,AATATTCAATATAAAGTGCATTATTGTGGACCTAAT,8.77 ± 0.099
19,TTTAAAAAATTATATTCACACACATACACATATATA [CACACA_site8076],8.51 ± 0.59
20,AATATAATATAATGCACACATAAAACAAAAAAAAAA [CACACA_site3012],8.82 ± 0.47
21,CATATATAATAATATTGTACATATATAATAATAATA [XGTACX_site3338],8.4 ± 0.35
22,TCACACATATATTCATGTACATATTAATATTTCCAT [XGTACX_site5387],8.85 ± 0.44
23,GATTTATATTTTAAAAGTACAAGTTAAAATAAAAGT [XGTACX_site7059],8.74 ± 0.33

row,Sequence,gcPBM binding intensity (ln)
1,AATATATCATAATGATGTACAAGTAAAACCGTTACA [XGTACX_site4280],8.74 ± 0.52
2,TGATATATATATATATATATAACACACGCAAAAAAA [TGCATGCA_negctrl_site240],8.73 ± 0.51
3,AAAAAAAAAAGAAAAAGTACATACATACATATATAT [XGTACX_site6405],8.46 ± 0.36
4,TTCATATTTCATATATGTACTTATGTTCAATATAGT [XGTACX_site3811],8.31 ± 0.3
5,TATATAATTATAAGAACACACATATATATATATATA [CACACA_site2472],10.2 ± 0.2
6,ATATATATATATATATGTACATATTATTAATAATAT [XGTACX_site6667],10.2 ± 0.35
7,GTTATTAAATAATTCACACACATATATATATATATA [CACACA_site2260],10.3 ± 0.45
8,GAAGAAAAATAAAAAGTGCAAAAAAAGTAAAAATTT [GTGCAC_site9897],8.95 ± 0.49
9,AATTAAATATTATAAACACACATATAGATTATTTTT [CACACA_site6538],8.17 ± 0.49
10,TATATATATATATATTGTACTGAACGTTTTTTTTTG [XGTACX_site8060],10.2 ± 0.39
11,AAAAAAAAAAAAAAAGCACACATATAAATATGAATA [CACACA_site8391],8.41 ± 0.24
12,TTTTTTTTTTGATGTTGTACATATATATTATATAAT [XGTACX_site2765],8.55 ± 0.4
13,ATATTTATTTATTTATGTACGCACACAGTTGATATT [XGTACX_site5808],8.92 ± 0.4
14,TATGCATATACACAAGCACACATATATATATATATA [CACACA_site8266],10.1 ± 0.32
15,TATATAAAAATCAATTGTACTTTTTTTTTTTTTTTT [XGTACX_site7327],8.52 ± 0.16
16,TATGTATATTTTTTTGTGCACATATATATATATATA,10.2 ± 0.26
17,ATATATTTTATACATACACACATATATATATTTTTT [CACACA_site3940],8.66 ± 0.33
18,TTATATTTATAAAGGTGTACCTTAAAATGATTTTAC [XGTACX_site3774],8.19 ± 0.25
19,ATGTAAATACATATATGTACACAAATATATATATAT [XGTACX_site3537],9.8 ± 0.35
20,TTTTTTTATTATTCTTATATAAAAATTTTTTTTAAT [CACACA_negctrl_site159],8.27 ± 0.45
21,ATATATATATATATATGTACATAAACATATATATAT [XGTACX_site1064],10.2 ± 0.21
22,TATAAATATAAATATACACACATATATATATATATA [CACACA_site1678],9.99 ± 0.4
23,AGTATACAGATATATACACACATATATATATATATA [CACACA_site4323],10 ± 0.41

row,Sequence,gcPBM binding intensity (ln)
1,CCTTAATATTTTTGAAGTACATATTTATTTTACAAG [XGTACX_site3049],8.31 ± 0.33
2,TTTTCTACATCTTGTTGTACGAAAAATAAAAAAAAT [XGTACX_site4620],8.72 ± 0.47
3,TGCATATACGCAAGCACACATATATATATATATATA [CACACA_site1069],10.2 ± 0.51
4,TTTTTTTTGTATTAATGTACATATAACTTTTTTTTT [XGTACX_site7903],8.48 ± 0.47
5,TCTTTTTCTTCTTATGTGCACATCAATTATGCTTCT,9.33 ± 0.35
6,AAAAAAAAAAAAAAATGTACATATATATAAATAAAA [XGTACX_site5574],8.51 ± 0.45
7,AATAATAAAAAAAGTGCACACACATAATATATATAT [CACACA_site9100],9.47 ± 0.099
8,CCAACTAAAAAGGAATGTACATAGTTATGGTTGGAA [XGTACX_site8762],9.04 ± 0.47
9,AATGATTTTGATTAACGTACGTACAAATATATATAT [XGTACX_site6604],9.31 ± 0.057
10,AAAAATTATGGACACACACACATATATATATATATT [CACACA_site4717],8.53 ± 0.31
11,TATATATAATTATAAGAACACACATATATATATATA [CACACA_site8786],10.2 ± 0.18
12,TACAGACATACATACACACATACATACAGACATACA [CACACA_site1941],8.66 ± 0.26
13,AAAAAAAAAAAAAAATGTACATATATATAAATATAT [XGTACX_site6768],8.34 ± 0.4
14,ACACAAGCACACAAATGTACATATATATATATATAT [XGTACX_site5146],10.2 ± 0.13
15,GTTATACTCATATATACACACATATGTAAATATATA [CACACA_site5764],8.94 ± 0.58
16,TATATACATATATATACACACATATATATATTTTAT [CACACA_site3788],8.26 ± 0.4
17,TTTATATATATAAATATGTAGATAACAATATTCTGA [TGCATGCA_negctrl_site554],8.16 ± 0.44
18,CATTTATATATATACACACACACAAAAAAAAAAAAA [CACACA_site2645],8.44 ± 0.49
19,TATATATATATATACACACACACACCCCAAAGCGTA [CACACA_site64],10.4 ± 0.15
20,GTAATTTTGAGATGATGTACATATTTTTTCCTTGTC [XGTACX_site4103],8.78 ± 0.47
21,TATATATATATATATACACACACACCCACCAAAGCG [CACACA_site7904],10.3 ± 0.26
22,AAAAAAAAAAAAAAAAAAAAAAAAAAATATATATAT [CACACA_negctrl_site271],9.795 ± 0.049
